FBW7 act = human FBW7 E3 ligase activation, primary screen. Q969H0. AlphaScreen FBW7–phospho-cyclin E peptide binding, activator screen. normalized activity (activation), % at 26.1 µM. 650,000 compounds, 0.13% hits; in the data active means normalized activity above about 1.9%;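 further: purified mutant Fbw7 with reduced substrate affinity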
MITF primary = inhibitors of human MITF | O75030 | AlphaScreen MITF homodimerization, bead proximity signal | inhibition, % at 2.6 µM | 650,000 compounds, 0.91% hits | AID 1259374; in the data active means inhibition above about 50%
TEAD-YAP block = TEAD-YAP interaction inhibition; HEK-TIYL cells, TEAD-Gal4/YAP UAS-luciferase luminescence; inhibition, % at 9.12 µM; 640,000 compounds, 1.4% hits; in the data active means inhibition above about 32%
GPR151 activ = human GPR151 activation. PathHunter beta-arrestin GPR151 cells, luminescence. activation, % at 11.2 µM. 650,000 compounds, 1% hits; in the data active means activation above about 4.9%
Target sequence (Q8TDV0 whole entry, looked up): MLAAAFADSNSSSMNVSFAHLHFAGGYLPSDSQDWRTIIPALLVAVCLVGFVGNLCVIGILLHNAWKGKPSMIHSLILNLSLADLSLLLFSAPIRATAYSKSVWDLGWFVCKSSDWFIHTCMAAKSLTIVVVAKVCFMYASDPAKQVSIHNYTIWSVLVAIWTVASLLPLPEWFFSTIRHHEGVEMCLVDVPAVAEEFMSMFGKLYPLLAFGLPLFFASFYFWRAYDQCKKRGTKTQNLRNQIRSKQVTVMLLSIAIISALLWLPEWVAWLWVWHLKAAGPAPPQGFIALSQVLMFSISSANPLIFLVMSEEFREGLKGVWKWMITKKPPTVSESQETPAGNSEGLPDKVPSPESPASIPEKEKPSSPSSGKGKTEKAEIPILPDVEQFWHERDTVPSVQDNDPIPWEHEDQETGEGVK
Of the large screens only hits and unclear results are named; the others gave an inactive call. An excerpt weighted towards active compounds, which were near 3.4% of everything screened.

CCOc1ccc2nc(NC(=O)C(C)(C)CC)sc2c1	TEAD-YAP block 40.8
COc1cccc(-n2c(SCC(=O)N3CCCC3)nc3n[nH]c(C)c3c2=N)c1	TEAD-YAP block 43
CN1CCN(S(=O)(=O)c2cccc(C(=O)Nc3ccccc3)c2)CC1	none
CCOC(=O)C1CCCN(Cc2ccc(OC)c(OC)c2OC)C1 (configuration not stated)	none
Cc1ccc(OCC(=O)Nc2ccccn2)cc1	TEAD-YAP block 83
COc1cc(C2CC(=O)Nc3c2ccc2ccccc32)c(Br)c(OC)c1OC (configuration not stated)	TEAD-YAP block 59
COc1ccccc1CNC(=O)c1ccc(NC(=O)C2=C(C)OCCS2)cc1Cl	none
O=C(O)c1cccnc1Nc1ccc([N+](=O)[O-])cc1	TEAD-YAP block 36
O=C1CCCN1CCCNc1nc(Nc2ccccc2)nc2c1ncn2-c1ccccc1	TEAD-YAP block 39
CC(C)(C)CN1CCN(Cc2cnn(-c3cccc(Cl)c3)c2)CC1CCO (configuration not stated)	none
O=S(/C=C(\F)C(F)(F)C(F)(F)C(F)F)Cc1ccccc1 (configuration not stated)	TEAD-YAP block 50
COc1ccc(C(=O)Nn2c(SCc3cccc([N+](=O)[O-])c3)nc3ccccc3c2=O)cc1	TEAD-YAP block 72
Cc1ccccc1OCC(=O)NNC(=O)CCC(=O)O	none
O=C(N/N=C\c1ccc([N+](=O)[O-])o1)c1ccccc1-n1cccc1	TEAD-YAP block 49
CN1CCN(CCCOc2cccc(C(C)(C)C)c2)CC1	none
COc1ccc(CCNc2cc(N3CCN(S(C)(=O)=O)CC3)ccc2[N+](=O)[O-])cc1OC	TEAD-YAP block 60
Cc1cc(C(=O)CN2CCN(C)CC2)c(C)n1-c1ccc(Br)cc1	MITF primary 88
Cc1ccc(-n2nc3ccc(N)cc3n2)cc1Cl	none
Cc1cccc(OCC(=O)N(CCn2cccn2)c2nc3c(F)cccc3s2)c1	TEAD-YAP block 43
CC1=NN(C(=O)c2cccc([N+](=O)[O-])c2)C(O)(c2ccccc2)C1 (configuration not stated)	none
Cc1cccc(C)c1NC(=O)C(c1ccc(Cl)cc1)N(Cc1ccco1)C(=O)c1ccc(-n2cnnn2)cc1 (configuration not stated)	TEAD-YAP block 41
CC(=O)NCC1CCC2(CCN(Cc3ccc4c(c3)CCCN4C)CC2)O1 (configuration not stated)	TEAD-YAP block 55
O=C1NC(=O)NC2(N1)C(=O)Nc1ccccc12	none
COc1ccccc1NC(=O)Cn1c(C)cc(=O)c2cccc(OC)c21	TEAD-YAP block 37
CCOc1ccc2nc(N3CCC(C(=O)Nc4ccc(OC)cc4)CC3)sc2c1	none
CC(C)(C)c1nnc(NC(=O)c2cccnc2Cl)s1	none
CCCNC(=O)c1cc(N2CCN(Cc3ccc4c(c3)OCO4)CC2)nc2ccccc12	none
CCC(Sc1nc2n[nH]c(C)c2c(=N)n1-c1cccc(Cl)c1)C(=O)N1CCCC1 (configuration not stated)	TEAD-YAP block 48.9
O=C(NC1CCCCCCCCCCC1)c1ccc([N+](=O)[O-])cc1Cl	none
Fc1ccccc1-c1cnn2c(NCc3ccccn3)ccnc12	FBW7 act 2.2
CCOCCn1cnc2sc(C(=O)Nc3nc4ccccc4s3)c(C)c2c1=O	TEAD-YAP block 49
COc1ccc(-c2ccc(NS(=O)(=O)c3cc(C)cc(C)c3)cc2)nn1	FBW7 act 1.9
COc1ccccc1-n1c(SCC(=O)Nc2nc(C)cs2)nnc1-c1ccncc1	TEAD-YAP block 51
Cc1ccsc1C(=O)NNC(=O)c1cc(C)n(-c2ccc(F)cc2)c1C	TEAD-YAP block 65
Cc1ccc(-n2nc(C)c(NC(=O)CCl)c2C)cc1C	TEAD-YAP block 45
Cc1cccc(C(=O)N[C@H]2C[C@H]3C(=O)N[C@@H](CO)C(=O)N3C2)c1	none
Nc1ccc2c(c1)ncn2Cc1ccccc1	none
CC(C)CCN(C(=O)CCl)c1c(N)n(Cc2ccccc2)c(=O)[nH]c1=O	TEAD-YAP block 68
CC(=O)c1ccc(N2CCN(S(=O)(=O)c3ccc4c(c3)CC(C)N4C(C)=O)CC2)cc1 (configuration not stated)	TEAD-YAP block 41
CC(=O)c1cccc(-c2nc(NCc3nc4ccccc4[nH]3)c3ncn(C(C)C)c3n2)c1	TEAD-YAP block 67
Cc1ccc(-c2csc(Nc3ccc(Cl)cc3)n2)cc1C	none
O=C(CCC1CCCC1)N1CCN(C(=O)c2cccc(F)c2)CC1	none
O=C(O)c1ccc2c(c1)C(=O)N(c1ccc(C(=O)Nc3ccccn3)cc1)C2=O	none
Cc1ccc(CN2C(=O)C(C)Oc3ccc(F)cc32)cc1 (configuration not stated)	none
C=CCNS(=O)(=O)c1cc(C(=O)Nc2ccc(Oc3ccccc3)cc2)ccc1F	TEAD-YAP block 67
O=C(Nc1nc2ccccc2n1Cc1ccccc1Cl)c1ccccc1	none
Brc1ccc(Nc2nc(-c3ccccn3)cs2)cc1	none
Cc1ccc(NC(=O)CSc2nc3ccccc3c(=O)n2CCC(=O)N2CCCCC2)cc1Cl	none
CC(=O)Nc1ccc(S(=O)(=O)N(C)Cc2ccccc2)cc1	none
COc1cc(CN2CCN(Cc3ccc(Br)cc3)CC2)cc(OC)c1O	none
Cc1ccccc1N1CC(O)(c2ccc3c(c2)OCCO3)[N+]2=C1SCCC2 (configuration not stated)	none
COc1ccc(CC(=O)Nc2ncc3ccc(-c4cn[nH]c4)cc3c2C#N)cc1	none
NC1=NC(=O)/C(=C/c2cc(O)ccc2Cl)S1	TEAD-YAP block 39
C=CC1=C(C)C2=CC3=NC(=C(CC(=O)[O-])C4=NC(=C(C)C4=C([O-])[O-])C=c4[n-]c(c(C)c4CC)=CC1=N2)C(CCC(=O)[O-])C3C.C=CC1=C(C)C2=CC3=NC(=C(CC(=O)[O-])C4=NC(=C(C)C4=C([O-])[O-])C=c4[n-]c(c(C)c4CC)=CC1=N2)C(CCC(=O)[O-])C3C.[Cu+2].[Na+].[Na+].[Na+] (configuration not stated)	MITF primary 60.3
CN=c1scc(-c2ccccc2F)n1/N=C/c1ccc2c(c1)OCO2	TEAD-YAP block 93.6

Bioassay records from PubChem.
